Laboratory results as given in PubChem BioAssay AID652067 (The Scripps Research Institute Molecular Screening Center, 2013).
In all, about 370,000 compounds went through this assay and about 5,400 (1.5%) were called active.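 The calls were made as follows: active = activation above the mean of all tested compounds plus 3 SD (cut at about 5.5% in these data); inactive = the rest.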 What follows is part of a selection rich in actives, with near analogues and random picks from the rest.

What follows are molecules tested on DAF-12 nuclear receptor (Haemonchus contortus) (assay: H. contortus DAF-12 nuclear receptor activators, primary screen, cell-based, luminescence, HEK293, lit1-tk-luc reporter (AID 652067;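 also: 100% = response to 3 µM Δ7-dafachronic acid high control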)). Conditions: HEK293 hcDAF-12 lit1-tk-luc reporter, at 6.8 µM, hits give high values, 0% DMSO, 100% Δ7-dafachronic acid.

| SMILES | activation |
| --- | --- |
| O=c1[nH]c(CCl)nc2cc(-c3ccc(Cl)cc3)sc12 | 7.46% (active) |
| O=C(CSc1nnc(-c2ccccn2)n1-c1ccccc1)Nc1ccc2c(c1)OCO2 | -1.02% (inactive) |
| COc1ccc(-c2ccc3c(n2)CCCN3S(=O)(=O)c2ccc(C)cc2)cc1 | -0.08% (inactive) |
| C[C@@H]1ON(C)[C@H]2C[C@H]3c4cc(N5CCOCC5)ccc4CCN3C[C@@H]12 | -1.8% (inactive) |
| COc1ccc(CC(=O)NCc2nnc(SCC(=O)Nc3nccs3)n2C)cc1 | -1.09% (inactive) |
| COc1ccc(C(=O)Nc2ccnn2C2CCN(Cc3ccncc3)CC2)cc1 | -0.02% (inactive) |
| Cc1nc(SCC(=O)NC2CCCC2)[nH]c(=O)c1C | 5.79% (active) |
| O=C(Nc1ccccc1)N1CCN(Cc2nc3ccccc3c(=O)[nH]2)CC1 | 0.3% (inactive) |
| O=C(Cc1c[nH]c2ccccc12)N/N=C/c1cccc(F)c1 | -2.14% (inactive) |
| CCC(NC(=O)C1C2C=CC3(CN(Cc4ccccc4)C(=O)C13)O2)c1ccccc1 (centres undefined) | -1.89% (inactive) |
| COc1cccc(-c2nc3cc(C)ccc3o2)c1 | 14.7% (active) |
| Cc1c(NC(=S)NCc2ccc(F)cc2)cccc1[N+](=O)[O-] | -2.35% (inactive) |
| O=C(O)c1ccccc1-c1ccccc1C(=O)Nc1cccc2ccccc12 | 5.93% (active) |
| CN(C)Cc1cn(-c2ccc(-c3noc4c3C(=O)N(CC(=O)N3CCOCC3)CC4)cc2)nn1 | 2.44% (inactive) |
| COc1ccc([C@H]2[C@H](C(C)=O)N3N=Cc4ccccc4C3C23C(=O)OC(C)(C)OC3=O)cc1 (some centres undefined) | -0.72% (inactive) |
| C/C(=N\NC(=S)NCc1ccccc1)c1ccc(Cl)cc1 | -0.65% (inactive) |
| CCC(=O)c1cn(CCOc2ccccc2OC)c2ccccc12 | -2.5% (inactive) |
| COC(=O)[C@]12C[C@H](CC(=O)NCCc3ccccc3OC)C(=O)N(Cc3ccccc3)C1=C[C@H](C(C)C)O[C@@H]2C1CC1 | -0.81% (inactive) |
| O=C(c1cc(COc2ccc(F)cc2F)on1)N1CCOCC1 | 1.67% (inactive) |
| COc1cccc(C(O)Cc2nc3ccccc3n2C)c1OC (centres undefined) | -0.39% (inactive) |
| CC(C)c1ccc(/C=C2\NC(=O)NC2=O)cc1 | -2.26% (inactive) |
| CC(=O)n1c(C=Nc2ccccc2)c(O)c2ccccc21 | 7.8% (active) |
| CN1[C@H](Cc2ccccc2)COc2cccc(N3CCSCC3)c2S1(=O)=O | 3.54% (inactive) |

| SMILES | activation |
| --- | --- |
| Cn1c(NCc2cccnc2)nc2cc(-c3ccc(F)cc3)sc2c1=O | -0.57% (inactive) |
| Cc1ccc(NN=Nc2nc3c([nH]2)c(=O)n(C)c(=O)n3C)cc1 | 9.25% (active) |
| COc1ccccc1NC(=O)c1cc(Cl)nnc1Cl | 1.71% (inactive) |
| CCOC(=O)[C@]12CCCCC/C=C\1N(Cc1ccc(OC)cc1)C(=O)[C@H]2CC(=O)NCCCN1CCCC1=O | -0.09% (inactive) |
| COC(=O)C1CN(Cc2cn(Cc3ccc(F)cc3)nn2)CCS(=O)(=O)N1Cc1ccc(Cl)cc1 (centres undefined) | -3.19% (inactive) |
| CN(C)CCNC(=O)c1ccc(-c2cn3c(-c4ccc(Oc5ccccc5)cc4)cnc3cn2)cc1 | -0.28% (inactive) |
| CC1(C)OC(=O)C2=C(CC(CCc3ccccc3)OC2c2ccc(Cl)cc2)O1 (centres undefined) | -1.84% (inactive) |
| Brc1ccc(C2CC(c3ccccc3)=Nc3ccccc3N2)cc1 (centres undefined) | 4.68% (inactive) |
| CC(C)c1cc(C(=O)O)on1 | -0.85% (inactive) |
| CCOC(=O)c1c(C2CC2)csc1NC(=O)CSCc1c(C)noc1C | -3.08% (inactive) |
| CC(C)(C)c1ccc(C(=O)Nc2cc(Cl)c(Br)cc2C(=O)O)cc1 | 2.27% (inactive) |
| C=CCn1c(=NC(=O)c2cccs2)sc2cc(NC(C)=O)ccc21 | 6.19% (active) |
| CC(=O)Nc1cccc(C(=O)OCC(=O)c2ccc3c(c2)OCO3)c1 | 8.29% (active) |
| Cc1ccc(C)c(NC(=O)CCS(=O)(=O)c2ccccc2)c1 | -3.65% (inactive) |
| CSc1ncccc1C(=O)OCC(=O)N1CCOCC1 | -1.11% (inactive) |
| Cc1ccc(-n2c(SCC(=O)Nc3ccc(S(=O)(=O)Nc4nccs4)cc3)nnc2-c2cccnc2)cc1 | -2.17% (inactive) |
| O=C(O)c1ccccc1-c1ccccc1C(=O)NCCc1ccccc1 | -1.14% (inactive) |
| COc1ccc(-c2cc(-c3nnc(SCC(=O)Nc4cccc5ccccc45)n3N)[nH]n2)cc1 | 0.47% (inactive) |
| CC(=O)c1ccc(S(=O)(=O)NCC2CCN(C(=O)C(=O)c3cccs3)CC2)cc1 | -1.54% (inactive) |
| S=C(Nc1ccccc1)Nc1ccc2ccccc2c1 | 6.41% (active) |
| COC(=O)[C@]12C[C@H](CC(=O)NCc3ccccc3)C(=O)N(Cc3ccccc3)C1=C[C@H](COCc1ccccc1)O[C@@H]2C | -1.28% (inactive) |
| COC(=O)C1=C(C)NC(=S)NC1c1ccc(OC)cc1 (centres undefined) | -0.46% (inactive) |
| COc1cccc(C2c3[nH]c4ccccc4c3CCN2Cc2cccc(C)n2)c1 (centres undefined) | 3.77% (inactive) |

| SMILES | activation |
| --- | --- |
| Cc1cccc(Nc2nc(-c3ccccc3)cs2)n1 | 13% (active) |
| Fc1ccccc1-c1cc2cc3c(cc2cn1)OCO3 | 5.75% (active) |
| O=[N+]([O-])c1cc([N+](=O)[O-])c2cccnc2c1O | 3.46% (inactive) |
| O=C(c1cc(C2CCCCN2S(=O)(=O)c2ccccc2)on1)N1CCOCC1 (centres undefined) | -0.3% (inactive) |
| CCOC(=O)C1=C(C(=O)OCC)C2N(Cc3ccc(C#N)cc3)c3ccccc3[C@@]23C[C@@H](C(=O)OC)N(S(=O)(=O)c2ccc(F)cc2)C3=N1 (some centres undefined) | 0.61% (inactive) |
| COc1ccc(OC)c(-n2c(=S)[nH]c3cc(C(=O)N4CCCCC4)ccc3c2=O)c1 | -1.94% (inactive) |
| COCCCNC(=O)C[C@H]1C[C@@]2(C(=O)OC)C(=C[C@H](C(C)(C)C)O[C@@H]2C)N(Cc2ccc3c(c2)OCO3)C1=O | -1.12% (inactive) |
| CC(C)CC(=O)Nc1ccc(Cc2ccncc2)cc1 | 0.36% (inactive) |
| O=C(CSC(=S)N1CCCCC1)c1c(F)cccc1F | 6.39% (active) |
| CCn1c(SCC(=O)Nc2ccc3c(c2)OCCO3)nnc1C(C)C | -0.69% (inactive) |
| O=C(NC1CCCCC1)C(c1cc2ccccc2o1)n1c(=O)c(-c2ccco2)nc2ccccc21 (centres undefined) | 9.06% (active) |
| Cc1ccc(NC(=O)CN2CCc3ccccc3C2)cc1C | -0.52% (inactive) |
| CC(C)C(=O)Nc1ccc2c(c1)oc1ccccc12 | 6.7% (active) |
| NC(=S)NN=Cc1ccc(OC(=O)COc2cc(Cl)c(Cl)cc2Cl)cn1 | -1.62% (inactive) |
| Cn1c(NC(=O)c2ccccc2)nc2ccccc21 | 14.3% (active) |
| O=C(Nc1ccn(Cc2ccccc2)n1)c1cccc(F)c1 | 8.2% (active) |
| COc1ccc(C(=O)OCCN(C)C2CN(Cc3cn(Cc4cccc(C)c4)nn3)S(=O)(=O)C2)cc1OC (centres undefined) | -2.89% (inactive) |
| CCOc1ccc(OCc2ccc(C(=O)Nc3cccc(C)n3)o2)cc1 | -1.6% (inactive) |
| O=C(C1CCN(S(=O)(=O)c2ccccc2)CC1)N1CCN(C2CCCCC2)CC1 | -1.68% (inactive) |
| Nc1nc2cc(Cl)ccc2n1N | -0.75% (inactive) |
| COc1ccc(C2=NOC(COC(=O)c3ccc4ccccc4n3)C2)cc1 (centres undefined) | 7.15% (active) |
| CN(C)c1nc(N)nc(CSc2ccccn2)n1 | 0.13% (inactive) |
| CCC[C@H]1C(=O)CC[C@@]23CCCN2C(=O)CCC[C@@H]13 | 0.52% (inactive) |

| SMILES | activation |
| --- | --- |
| C=CCN(C(=O)[C@@H](CCCC)[C@@H](O)c1ccc(Cl)cc1)c1ccccc1 | -1.78% (inactive) |
| O=C(Nc1ccccc1N1CCN(C(=O)c2ccccc2)CC1)c1ccco1 | -1.91% (inactive) |
| COc1ccc(C(=O)NCC[N+](C)(C)C)cc1 | -0.19% (inactive) |
| CN(Cc1ccccc1Cl)C(=O)C1CCC(=O)N(CCc2cccc(F)c2)C1 (centres undefined) | -0.75% (inactive) |
| O=C1c2ccccc2C(c2nc3ccccc3[nH]2)N1c1ccccc1 (centres undefined) | -0.51% (inactive) |
| O=C(Nc1ccccc1)N(Cc1cccnc1)Cc1ccco1 | -0.9% (inactive) |
| CCC(=O)N(Cc1cc2ccccc2[nH]c1=O)c1ccc(OC)cc1 | -1.6% (inactive) |
| CC(C)(C)n1nc(C2CC2)c(Br)c1NC(=O)c1ccccc1F | -0.41% (inactive) |
| Cc1cnc(C)c(N2CCN(C(=O)C3CCC(=O)N(CCc4cccc(F)c4)C3)CC2)n1 (centres undefined) | -0.94% (inactive) |
| CN1C(=O)C2CC(O)C(SC3CC4C(=O)N(C)C(=O)C4CC3O)CC2C1=O (centres undefined) | 0.52% (inactive) |
| CCc1cc2c(=O)c(-c3nc4ccccc4n3C)c(CCCC(=O)O)oc2cc1OC(=O)C(C)(C)C | -0.74% (inactive) |
| COC[C@@H]1CCCN1c1ccc2c(c1)O[C@H](C)CCN(C1CC1)S2(=O)=O | -0.65% (inactive) |
| CCC(=O)OCCCN1C(=O)CCC12CCC(c1ccccc1)CC2 (centres undefined) | -1.9% (inactive) |
| COc1cccc(-c2cc(CNC(=O)[C@@H](Cc3ccccc3)NC(=O)[C@H]3O[C@@H](n4cnc(C(N)=O)n4)[C@H](O)[C@@H]3O)no2)c1 | -1.75% (inactive) |
| O=C(NC1CCC1)c1ccc(C#Cc2cccc(F)c2)c[n+]1[O-] | 1.33% (inactive) |
| OC(c1ccccc1)(c1ccccc1)C1CCN(CCCOc2ccc(-c3ccsc3)cc2)CC1 | 0.49% (inactive) |
| CC(C#N)OC(=O)c1cccnc1SCC(=O)Nc1ccc2c(c1)OCO2 (centres undefined) | 7.41% (active) |
| COc1ccccc1N1CCC(N2CCN(CC(C)(C)C)C(CCO)C2)CC1 (centres undefined) | -0.72% (inactive) |
| C/C(=N\Nc1nc2ccccc2[nH]1)c1cccs1 | 5.49% (inactive) |
| CN1C[C@]2(C=C3CCCCC3n3c(=O)n(-c4ccccc4)c(=O)n32)N=C1NC(=O)c1ccccc1 (some centres undefined) | -1.23% (inactive) |
